In the library only some 2.4% were active in any assay of this set; here they are far more common.
D2 ag-1: HTS Assay for Allosteric Agonists of the Human D2 Dopamine Receptor: Primary Screen for Agonists | D(2) dopamine receptor (Homo sapiens), P14416 | HEK293 T-REx D2 cells, calcium flux agonist mode | 0.53% of 340,000 active | activation, % at 2 µM;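 active means activation over 3 SD above normal in the single-dose calcium agonist read, cut at about 30% in these data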
Target sequence (P14416 whole entry, looked up): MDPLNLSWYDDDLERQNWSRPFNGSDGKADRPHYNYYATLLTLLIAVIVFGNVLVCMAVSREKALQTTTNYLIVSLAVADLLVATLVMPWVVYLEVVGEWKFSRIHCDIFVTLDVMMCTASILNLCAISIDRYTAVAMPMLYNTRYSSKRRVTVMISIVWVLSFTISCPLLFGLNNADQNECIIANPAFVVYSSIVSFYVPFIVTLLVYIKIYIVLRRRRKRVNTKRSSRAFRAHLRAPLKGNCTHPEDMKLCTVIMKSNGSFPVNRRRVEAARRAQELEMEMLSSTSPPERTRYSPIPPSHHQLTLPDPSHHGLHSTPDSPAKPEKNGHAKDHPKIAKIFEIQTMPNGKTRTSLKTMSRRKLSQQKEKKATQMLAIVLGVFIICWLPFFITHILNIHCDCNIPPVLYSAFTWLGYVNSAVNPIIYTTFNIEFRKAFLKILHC
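Agonism scored from kinetic calcium signal (1 read/sec, 180 s) following compound pin transfer, after a 10 s baseline. Cells: HEK293 Trex line expressing inducible D2 receptor coupled to calcium, dye-loaded after overnight culture at 30 C.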
D2 antagonist: HTS Assay for Allosteric Antagonists of the Human D2 Dopamine Receptor: Primary Screen for Antagonists; D(2) dopamine receptor (Homo sapiens), P14416; HEK293 TREx D2 cells, calcium flux, dopamine EC80; inhibition, % at 10 µM; 2% of 340,000 active; in the data active means inhibition above about 30%; inactive means below that, where a call was filed
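In this primary screen, negative modulation is detected by tracking calcium flux after an EC80 dopamine challenge in inducible HEK293 T-REx D2 cells preexposed to test compound for 180 s.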
D2 PAM-1: HTS Assay for Positive Allosteric Modulators of the Human D2 Dopamine Receptor: Primary Screen for Potentiators | potentiation, % at 10 µM | D(2) dopamine receptor (Homo sapiens), P14416 | HEK293 T-REx D2, calcium flux, EC20 dopamine potentiation | 0.34% of 340,000 active;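 active means potentiation over 3 SD above the plate norm, cut at about 30% in these data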
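Tetracycline-induced Hek293 Trex D2 cells, force-coupled to calcium, loaded with no-wash calcium dye. Compound added with 180 s kinetic read for agonism, then EC20 dopamine and a further 180 s read for potentiation.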
D2 PAM-2: Beta-Arrestin HTS for Positive Allosteric Modulators of the Human D2 Dopamine Receptor: Potentiators; 0.23% of 360,000 active; DiscoveRx D2 beta-arrestin cells, luminescence, 90 min; 100% = 57 uM dopamine signal; D(2) dopamine receptor (Homo sapiens), P14416; potentiation, % (no concentration beside the values); in the data active means potentiation above about 50%; inconclusive means mostly about 30% to 49%
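PathHunter D2 cells, attached overnight at 37 deg C, received compound in DMSO plus dopamine at EC20 (50 nM final) for 90 min at 37 deg C. Beta-arrestin recruitment was read as luminescence after 1 h with detection reagent at ambient temperature.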
D2 ag-2: Beta-Arrestin HTS for Positive Allosteric Modulators of the Human D2 Dopamine Receptor: Agonists; activation, % (test concentration not listed); 0.084% of 360,000 active; AID 624465, 2012; DiscoveRx PathHunter D2 beta-arrestin, luminescence, 90 min; 100% = 57 uM dopamine signal; in the data active means activation above about 40%; inconclusive means between about 15% and that limit
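Agonist mode: compounds alone added to overnight-plated D2 PathHunter cells for 90 min at 37 C, with 57 uM final dopamine (EC100) defining full response. Beta-arrestin recruitment detected by chemiluminescent reagent, read after 1 h at ambient temperature.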
D3 arrestin ag: qHTS of D3 Dopamine Receptor Agonist: D3 Dopamine Receptor B-arrestin Agonist Confirmatory Assay; shares compounds with D2 ag-1; DiscoveRx D3 beta-arrestin cells, luminescence, 90 min; Potency, µM (highest dose often 76.9 µM), hits mostly activators; 4% of 2,300 active; AID 720506, 2013; further: nearly all actives have a fitted effect of over 70% in size
D2 ag-3: qHTS of D3 Dopamine Receptor Agonist: D2 Dopamine Receptor B-arrestin Agonist Counterscreen | DiscoveRx PathHunter D2 beta-arrestin, luminescence, 90 min; response scale: percent relative to full dopamine signal | shares compounds with D2 ag-1 | AID 720507, 2013 | Potency, µM (highest dose often 76.9 µM), most hits filed as activators | 5.9% of 2,300 active; further: nearly all actives have a fitted effect of over 70% in size
Of the large screens only hits and unclear results are named; the others gave an inactive call (follow-up assays come after a bar, where shown). Unless noted, the call rests on the fitted dose curve; in most records, active means well fitted activation curve with a large enough effect; inconclusive means small, poorly fitted or top-dose-only effect; inactive means flat fitted curve, though single readings scatter.

O=c1c2c(n3cnnc3n1-c1ccccc1)-c1ccccc1CC21CCCCC1	none
COCCN=c1scc(-c2cccs2)n1/N=C/c1ccc(O)c(O)c1O	D2 ag-1 78.4, D2 antagonist 73.3, D2 PAM-2 75.7, D2 ag-2 93.7 | D3 arrestin ag 25.1µM | D2 ag-3 7.08µM
CCc1ccc(C2CC(=O)c3c([nH]c(C(=O)OCCOc4ccccc4)c3C)C2)cc1 (stereo unspecified)	none (no result: D2 antagonist, D2 PAM-2, D2 ag-2)
COC(=O)c1ccc(NC(=O)CCN2CCN(c3ccccc3)CC2)cc1	D2 ag-1 53.9, D2 antagonist 50.3, D2 ag-2 inconclusive | D3 arrestin ag inconclusive | D2 ag-3 inconclusive
Cc1ccc(OCCN2CCN(C(=O)CCC(=O)Nc3nnc(C)s3)CC2)cc1	none | D3 arrestin ag inconclusive | D2 ag-3 inactive
CNC(=S)N(CCc1c(C)[nH]c2ccc(OC)cc12)Cc1cccnc1	none | D3 arrestin ag inactive | D2 ag-3 inactive
CSc1cccc(NC(=O)C2CCN(S(=O)(=O)c3cnc[nH]3)CC2)c1	none
CC(C)C(NC(=O)CCN1C(=O)c2ccccc2C1=O)c1ccccc1 (stereo unspecified)	none | D3 arrestin ag inactive | D2 ag-3 inactive
CSc1ncc(C(=O)Nc2cc(Cl)ccc2C)c(-c2ccccc2)n1	none (no result: D2 antagonist, D2 PAM-2, D2 ag-2)
COc1cc(/C=C(\C#N)C(=O)Nc2ccc(C)cc2)ccc1OCc1cc(=O)n2nc(C)sc2n1	none (no result: D2 antagonist, D2 PAM-1, D2 PAM-2, D2 ag-2)
CCC(C)Nc1ccc(NC(C)CC)cc1 (stereo unspecified)	none | D3 arrestin ag inactive | D2 ag-3 inactive
O=c1oc2ccccc2c(N2CCN(c3ccccc3F)CC2)c1CN1CCCC1	none (no result: D2 antagonist, D2 PAM-2, D2 ag-2)
COc1ccccc1N1CCN(C2CCN(S(=O)(=O)c3ccc(NC(C)=O)cc3)CC2)CC1	D2 ag-1 49, D2 antagonist 32, D2 ag-2 inconclusive | D3 arrestin ag inactive | D2 ag-3 inactive
O=C(NCC1CCCO1)C(=O)NCC(c1ccco1)N1CCN(c2ccccc2F)CC1 (stereo unspecified)	D2 ag-1 58, D2 antagonist 48 | D3 arrestin ag 32µM | D2 ag-3 inconclusive
COc1cccc(-n2cc(CNC(=O)C3CCC(=O)N(C4CC4)C3)cn2)c1 (stereo unspecified)	none | D3 arrestin ag inactive | D2 ag-3 inactive
CC(=O)Nc1ccc(C(=O)Nc2cc(C(F)(F)F)ccc2-n2cnc3ccccc32)cc1	none | D3 arrestin ag inactive | D2 ag-3 inactive
O=C(O)C1C2C=CC(C2)C1C(=O)NCCc1ccccc1 (stereo unspecified)	D2 ag-1 53 | D3 arrestin ag inactive | D2 ag-3 inactive
COc1ccc(CCNc2nc3cc(OC)c(OC)cc3c3nc(-c4ccccc4)nn23)cc1OC	none (no result: D2 antagonist, D2 PAM-2, D2 ag-2)
O=C(NCCN1CCN(c2ccccc2)CC1)Nc1cccc(Br)c1	none
CCn1cc(C(=O)NCc2ccc(Cl)cc2)c(=O)c2cc(S(=O)(=O)N(C)C3CCCCC3)ccc21	none (no result: D2 antagonist, D2 PAM-2, D2 ag-2)
CCc1cc2c(cc3c(=O)n(CC(=O)NC4CCCCC4)ncn32)s1	none (no result: D2 antagonist, D2 PAM-2, D2 ag-2)
CC(C)OCC(O)CS(=O)(=O)Cc1ccccc1 (stereo unspecified)	D2 ag-1 58 | D3 arrestin ag inactive | D2 ag-3 inactive
CN1CCN(C(=O)N2c3ccccc3C=Cc3ccccc32)CC1	D2 ag-1 54 | D3 arrestin ag inactive | D2 ag-3 inactive

Bioassay records deposited in PubChem BioAssay by National Center for Advancing Translational Sciences (NCATS).
